These results are taken from PubChem BioAssay.

Activity calls are given as the source filed them.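 How the source made its calls: active means at least 20% inhibition of 6-phosphogluconate dehydrogenase activity; inactive means the rest.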 Where a SMILES comes first, the peptide text is derived from it.

This experiment deals with 6-phosphogluconate dehydrogenase, decarboxylating (Homo sapiens) (UniProt P52209). The experiment can be described thus: inhibition of human phosphogluconate dehydrogenase – biochemical, recombinant enzyme, NADPH absorbance, primary screen (AID 1159550). Particulars: recombinant 6PGD, NADPH absorbance 341 nm; at 10 µM; active compounds read high.
6-phosphogluconate dehydrogenase, decarboxylating (Homo sapiens), sequence (P52209 whole entry, looked up): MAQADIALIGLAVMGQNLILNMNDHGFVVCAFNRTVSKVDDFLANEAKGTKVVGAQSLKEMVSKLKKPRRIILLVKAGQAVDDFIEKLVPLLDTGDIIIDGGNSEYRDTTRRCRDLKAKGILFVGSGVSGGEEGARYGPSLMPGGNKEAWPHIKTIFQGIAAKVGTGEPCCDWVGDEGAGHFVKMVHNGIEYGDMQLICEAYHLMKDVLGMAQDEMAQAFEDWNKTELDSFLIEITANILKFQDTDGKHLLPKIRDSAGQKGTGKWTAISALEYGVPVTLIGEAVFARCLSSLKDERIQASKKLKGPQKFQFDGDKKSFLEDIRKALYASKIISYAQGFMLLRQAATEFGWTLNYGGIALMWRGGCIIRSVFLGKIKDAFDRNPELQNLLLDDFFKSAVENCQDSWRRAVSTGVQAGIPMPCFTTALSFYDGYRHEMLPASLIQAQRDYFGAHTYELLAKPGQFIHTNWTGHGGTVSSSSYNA
For the compound `O=C(O)Cc1cc(I)c(Oc2cc(I)c(O)c(I)c2)c(I)c1`, the inhibition was -3.72% (inactive).

As to `CC[C@H](C(=O)[C@@H](C)[C@@H](O)[C@H](C)[C@@H]1O[C@@H]([C@@H](CC)C(=O)O)[C@@H](C)C[C@@H]1C)[C@H]1O[C@]2(C=C[C@@H](O)[C@]3(CC[C@@](C)([C@H]4CC[C@](O)(CC)[C@H](C)O4)O3)O2)[C@H](C)C[C@@H]1C`, the inhibition is -15.5% (inactive).

Regarding `CC(=O)Oc1ccc2c(c1C(C)C)CCC1C(C)(C)CCCC21C` (centres undefined), the inhibition is 2.45% (inactive).

Consider `C=C1C(C2(C)C(OC(C)=O)CC(=O)OC(C)(COC(C)=O)C2CC(=O)OC)C(OC=O)C(OC(=O)C(O)C(C)CC)C2(C)C(c3ccoc3)CC(=O)C12O` (centres undefined), for which the inhibition was 7.27% (inactive).

With `C[C@]12CC[C@@H](O)C[C@H]1CC[C@@H]1[C@@H]2C(=O)C[C@@]2(C)[C@H]1CC[C@]2(O)C(=O)CO`, the inhibition was -17% (inactive).

As for `CC(C)=CCC[C@](C)(O)C1CC=C(C)CC1` (some centres undefined), the inhibition is 1.33% (inactive).

With `COc1cc2c(cc1O)[C@@H](Cc1ccc(O)cc1)[N+](C)(C)CC2`, the inhibition is 16.9% (inactive).

On to `C=C(C)/C=C1/C=CC(=O)C(C)=C1`, for which the inhibition was -4.6% (inactive).

Take `CC(=O)O[C@H]1C[C@@H](O)C(C)(C)[C@@H]2C[C@@H](OC(C)=O)[C@]3(C)[C@H](CC[C@@]4(C)[C@@H](c5ccoc5)OC(=O)[C@H]5O[C@@]534)[C@@]12C`: the inhibition was 1.48% (inactive).

On to `COC(=O)C[C@H]1C(C)(C)[C@H](O)[C@@H]2CC3=C4CC(O)O[C@@H](c5ccoc5)[C@@]4(C)CCC3[C@]1(C)C2=O` (some centres undefined), for which the inhibition was -7.8% (inactive).

For `CO[C@H]1C[C@H](O[C@H]2[C@H](C)[C@@H](O[C@@H]3O[C@H](C)C[C@H](N(C)C)[C@H]3OC(C)=O)[C@@H](C)C[C@@]3(CO3)C(=O)[C@H](C)[C@H](OC(C)=O)[C@@H](C)[C@@H](C)OC(=O)[C@@H]2C)O[C@@H](C)[C@@H]1OC(C)=O`, the inhibition was -13% (inactive).

Take `CCCCCCCCCCCCC(C(=O)O)C(C)C(=O)O` (centres undefined): the inhibition was -10.3% (inactive).

As to `CC(=O)O[C@H](CC(=O)[O-])C[N+](C)(C)C`, the inhibition is -15.2% (inactive).

With `COC(=O)C[C@H]1C(C)(C)C(=O)[C@@H]2CC3=C4CC(OC)O[C@@H](c5ccoc5)[C@]4(C)CCC3[C@@]1(C)C2=O` (some centres undefined), the inhibition was -2.67% (inactive).

Turning to `COc1ccc2c(c1)CC[C@@H]1[C@@H]2CC[C@]2(C)[C@@H](O)[C@H](O)C[C@@H]12`, the inhibition is 5.45% (inactive).

Take `C=CCCCCCCCCCCC/C=C/C(O)COC(C)=O` (centres undefined): the inhibition was -11.7% (inactive).

Turning to `CC12CCC3c4ccc(O)cc4CCC3C1CCC2OC(=O)CCC1CCCC1` (centres undefined), the inhibition is -3.96% (inactive).

Turning to `CC[C@@H](CC[C@@H](C)[C@H]1CC[C@H]2[C@@H]3CC[C@H]4C[C@@H](O)CC[C@]4(C)[C@H]3CC[C@]12C)C(C)C`, the inhibition was -13.2% (inactive).

Turning to `O=c1c(O)cc([C@H]2Oc3cc(O)cc(O)c3C[C@H]2O)cc2c([C@H]3Oc4cc(O)cc(O)c4C[C@H]3O)cc(O)c(O)c12`, the inhibition was 31.2% (active).

Take `COC(=O)C[C@H]1C(C)(C)C(=O)[C@@H]2CC3C4=CC(=O)O[C@@H](c5ccoc5)[C@]4(C)CC[C@@H]3[C@@]1(C)C2=O` (some centres undefined): the inhibition was 12.7% (inactive).

For `CC(C)C[C@H](NC(=O)[C@H](C)N)C(=O)O` (H-Ala-Leu-OH), the inhibition is -6.83% (inactive).

As to `Cc1cc(=O)c2c(O)c3c(cc2o1)OC(C)(C)CC3`, the inhibition was 3.81% (inactive).

Turning to `CC[C@@H](/C=C/[C@@H](C)[C@H]1CC[C@H]2[C@@H]3CC=C4C[C@@H](O)CC[C@]4(C)[C@H]3CC[C@]12C)C(C)C`, the inhibition is 15.3% (inactive).

With `NCC1O[C@@H](O[C@H]2C(O)C(O[C@@H]3OC(CO)[C@H](O)[C@H](N)C3O)[C@@H](N)C[C@H]2N)C(O)[C@@H](O)[C@H]1O` (some centres undefined), the inhibition is -2.65% (inactive).

With `Cn1nnnc1SCC1=C(C(=O)O)N2C(=O)[C@@H](NC(=O)[C@@H](O)c3ccccc3)[C@H]2SC1`, the inhibition was 0.99% (inactive).

On to `CC(C)=CCC[C@@H](C)[C@H]1CC[C@@]2(C)C3=C(CC[C@]12C)[C@@]1(C)CC[C@H](O)C(C)(C)[C@@H]1CC3`, for which the inhibition was 14.5% (inactive).

In the case of `COc1ccc2c(c1)[C@@]1(C)CCC(=O)C[C@@H]1CC2`, the inhibition was 3.57% (inactive).

Turning to `O=C/C=C/c1ccc(O)cc1`, the inhibition was 1.58% (inactive).

Take `C[C@H](CCC(=O)O)[C@H]1CC[C@H]2[C@@H]3C=C[C@@H]4C[C@H](O)CC[C@]4(C)[C@H]3CC[C@]12C`: the inhibition was 3.87% (inactive).

As for `COC(=O)c1c(Cl)c(Cl)c(C(=O)OC)c(Cl)c1Cl`, the inhibition is -11.1% (inactive).

With `CC(C)[C@@H](C)/C=C/[C@@H](C)[C@H]1CC[C@H]2C3=CCC4CC(=O)CC[C@]4(C)[C@H]3CC[C@]12C` (some centres undefined), the inhibition is 2.32% (inactive).

On to `C=C1C(CCl)(CCl)C2(Cl)C(Cl)C(Cl)C1(Cl)C2(Cl)Cl` (centres undefined), for which the inhibition was -11.7% (inactive).

Take `COC(=O)C[C@H]1C(C)(C)C2(Cl)O[C@@]34CC2C(=O)[C@]1(C)C3CC[C@]1(C)C4=CC(=O)O[C@H]1c1ccoc1` (some centres undefined): the inhibition is 6.04% (inactive).

As for `CCC(C)C(N)C1=NC(C(=O)NC(CC(C)C)C(=O)NC(CCC(=O)O)C(=O)NC(C(=O)NC2CCCCNC(=O)C(CC(N)=O)NC(=O)C(CC(=O)O)NC(=O)C(Cc3cnc[nH]3)NC(=O)C(Cc3ccccc3)NC(=O)C(C(C)CC)NC(=O)C(CCCN)NC2=O)C(C)CC)CS1` (centres undefined), the inhibition is -5.55% (inactive).

`CC1OC(OC2C(O)COC(OC3C(C)OC(OC4C(OC(=O)C56CCC(C)(C)CC5C5=CCC7C8(C)CCC(OC9OC(CO)C(O)C(O)C9O)C(C)(C)C8CCC7(C)C5(C)CC6O)OCC(O)C4O)C(O)C3O)C2O)C(O)C(O)C1O` (centres undefined): the inhibition was -33.1% (inactive).

In the case of `N[C@@H](Cc1cnc[nH]1)C(=O)Nc1ccc2ccccc2c1`, the inhibition is -4.42% (inactive).

As to `CC(C)(OC(=O)c1ccccc1)[C@@H]1Cc2cc3ccc(=O)oc3cc2O1`, the inhibition is 20% (active).

Regarding `COC(=O)C1OC(=O)C2OC23C1(C)CCC1C2(C)CCC(=O)C(C)(C)C2CC(OC(C)=O)C13C` (centres undefined), the inhibition was -6.02% (inactive).

`CC(=O)[C@H]1CC[C@H]2[C@@H]3CC(=O)C4=CC(=O)CC[C@]4(C)[C@H]3CC[C@]12C`: the inhibition is -2.73% (inactive).

By inhibition is commonly meant the relative decrease from the control value, in per cent.
